In PubChem BioAssay AID488969 (Vanderbilt High Throughput Screening Facility, 2010) one finds z-score data, which are given here for 68 compounds.

Each structure is given as a SMILES string. Over roughly 110,000 compounds, “z-score” has its median near -0.1; the highest 2% begin near 2. Many of the other results were omitted from the sample, so the highest values are more common in it than they were. The source made the active and inactive calls.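 Rule for the calls: active = z-score in the third read window above 3 or below -3; inactive = the rest.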

This experiment deals with Metabotropic glutamate receptor 8 (Rattus norvegicus) (UniProt P70579). The experiment in a line: rat mGluR8 modulators via GIRK flux, primary screen, cell-based, thallium flux, HTS (AID 488969). To be noted: HEK293 rat mGluR8, GIRK (G protein-gated inwardly rectifying potassium channel) thallium flux, FluoZin2; at 10 µM; stronger effect = higher value; submaximal glutamate (EC20) added with thallium.
Chain of Metabotropic glutamate receptor 8 (Rattus norvegicus) (P70579 whole entry, looked up): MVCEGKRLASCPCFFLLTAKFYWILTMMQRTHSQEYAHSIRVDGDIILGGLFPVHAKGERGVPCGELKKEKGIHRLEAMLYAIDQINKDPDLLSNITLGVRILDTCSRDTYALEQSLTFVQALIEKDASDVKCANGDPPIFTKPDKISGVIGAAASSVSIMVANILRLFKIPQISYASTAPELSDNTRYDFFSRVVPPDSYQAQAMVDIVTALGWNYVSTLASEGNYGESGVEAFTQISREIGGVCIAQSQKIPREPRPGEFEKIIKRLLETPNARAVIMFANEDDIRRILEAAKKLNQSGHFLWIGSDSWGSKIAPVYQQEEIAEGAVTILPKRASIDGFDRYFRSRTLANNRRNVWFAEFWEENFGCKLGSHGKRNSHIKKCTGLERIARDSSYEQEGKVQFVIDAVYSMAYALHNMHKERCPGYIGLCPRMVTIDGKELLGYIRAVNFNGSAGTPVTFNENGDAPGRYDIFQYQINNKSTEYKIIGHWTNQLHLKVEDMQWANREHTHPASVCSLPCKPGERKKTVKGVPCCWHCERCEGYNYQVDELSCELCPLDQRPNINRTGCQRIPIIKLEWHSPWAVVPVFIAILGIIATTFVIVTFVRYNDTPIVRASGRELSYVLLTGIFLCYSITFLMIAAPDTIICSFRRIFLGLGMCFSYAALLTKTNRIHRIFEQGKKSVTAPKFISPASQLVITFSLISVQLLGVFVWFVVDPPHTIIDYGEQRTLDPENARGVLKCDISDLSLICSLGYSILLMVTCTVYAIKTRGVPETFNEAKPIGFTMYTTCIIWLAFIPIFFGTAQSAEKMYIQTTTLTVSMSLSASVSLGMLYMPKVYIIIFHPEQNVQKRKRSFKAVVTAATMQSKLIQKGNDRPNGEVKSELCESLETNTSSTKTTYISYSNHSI
For the compound `CCC1CCCCN1C(=S)Nc1ccc(C(C)=O)cc1` (stereo not drawn), the z-score was -0.196.

Consider `Cc1cccc(C)c1NC(=O)CSc1nc2ccccc2c(=O)[nH]1`, for which the z-score was 0.493.

In turn, `O=c1oc2ccccc2c(Nc2cccc3ccccc23)c1[N+](=O)[O-]` returned a z-score of -0.861.

Take `O=C(COc1ccccc1)NC(=S)N1CCc2ccccc21`: the z-score was 10.1 (active).

Consider `Cc1cc(N2CCN(Cc3ccccc3)CC2)n2nc(C)c(-c3ccccc3)c2n1`, for which the z-score was 0.0393.

Regarding `O=C(CSc1ccccc1)Nc1ccc(N2CCOCC2)cc1`, the z-score is 0.00596.

Turning to `O=C(CSc1ncnc2c1cnn2-c1ccc(Cl)cc1)NCc1ccc2c(c1)OCO2`, the z-score was 3.12 (active).

With `Cc1ccc(S(=O)(=O)N(C)Cc2cc3ccccc3[nH]c2=O)cc1`, the z-score was -0.0752.

Consider `OC(CNC1CCCC1)COc1c(F)cc(Br)cc1F` (stereo not drawn), for which the z-score was 0.142.

For `C=CCn1c(=S)[nH]c2ccc(Br)cc2c1=O`, the z-score was 15 (active).

Regarding `COC(=O)c1c(NC(=O)COC(=O)[C@@H](NS(=O)(=O)c2ccccc2)C(C)C)sc2c1CCC2`, the z-score is 0.129.

As to `S=c1[nH]nc(-c2ccc(Br)o2)n1Cc1ccccc1`, the z-score is 3.42 (active).

As for `Cc1ccccc1N=Nc1c(C)[nH]n(C(N)=S)c1=O`, the z-score was found to be 2.97.

`COc1ccc(-n2c(SCCC(=O)O)nnc2-c2ccncc2)cc1`: the z-score is 0.658.

As to `CCOC(=O)C1CCc2sc(N)c(C#N)c21` (stereo not drawn), the z-score came out at 2.38.

As to `N=c1n(CCN2CCCCC2)c2ccccc2n1CC(O)c1cccc(Br)c1` (stereo not drawn), the z-score is 0.566.

`Cc1ccc(N=Cc2cc3c(cc2O)OC(N)=C(C#N)C3c2ccccc2)cc1` (stereo not drawn): the z-score was 6.28 (active).

As for `N#C/C(=N\Nc1ccc(Cl)cc1)C(=N)N1CCCCC1`, the z-score is 0.186.

Regarding `CCOC(=O)Nc1ccc(S(=O)(=O)Nc2cc(C)nc(C)n2)cc1`, the z-score was -0.12.

As to `Cc1ccc(NC(=O)CCSCCC(=O)Nc2ccc(C)c(C)c2)cc1C`, the z-score came out at -0.0616.

Take `O=C(NCCN1CCN(Cc2ccccc2)CC1)c1cc2c(=O)[nH]c3ccccc3c2s1`: the z-score is 2.15.

Consider `O=C(C1CCCN1S(=O)(=O)c1cccc2cccnc12)N1CCn2c1nc1ccccc12` (stereo not drawn), for which the z-score was 3.63 (active).

Turning to `Cc1ccc(C(=O)CC(=O)COc2ccc(Cl)cc2C)cc1`, the z-score is 5.45 (active).

With `COC(=O)Cc1nnc(NC(=O)C(C)C)s1`, the z-score was 0.0291.

On to `Cc1ccccc1C(=O)Oc1ccc(Br)cc1C(=S)N1CCCC1`, for which the z-score was -0.342.

For `CCN(CC)S(=O)(=O)c1csc(C(=O)OCC(=O)c2ccccc2)c1`, the z-score was -0.217.

As for `O=C(NC(=S)Nc1ccccc1Cl)c1csnn1`, the z-score was 11.5 (active).

In the case of `CSc1nc2ccccc2cc1/C=C(\C#N)c1cccc(Cl)c1`, the z-score came out at 0.938.

Consider `Cc1cc(NC(=O)CSc2nc3sc4c(c3c(=O)n2C)CCCC4)no1`, for which the z-score was 0.943.

`CC(CN1CCN(C)CC1)OC(=O)c1ccc(Cl)cc1` (stereo not drawn): the z-score came out at 1.05.

Regarding `CCOC(=O)c1ccc(NC(=O)CN2C(=O)CNC2=O)cc1`, the z-score was -0.263.

Take `COC(=O)c1ccc(Cl)c(NC(=O)CN(c2ccc3c(c2)OCO3)S(C)(=O)=O)c1`: the z-score was 0.625.

Turning to `O=C(Nc1ccccc1N1CCN(c2ccc(F)cc2)CC1)C12CC3CC(CC(C3)C1)C2`, the z-score was determined as -1.97.

For the compound `Clc1ccc(-c2nnc3c4ccccc4nc(N4CCOCC4)n23)cc1Cl`, the z-score was determined as -0.168.

Take `CCOC(=O)c1[nH]c(C)c(C(=O)NC2CCCCC2)c1C`: the z-score was 3.27 (active).

Take `CN=Cc1sc2ccccc2c1O`: the z-score was 0.0625.

Regarding `COc1ccc(C2(CNC(C)=O)CCOCC2)cc1OC`, the z-score was 0.1.

Take `CCOC(=O)c1csc(NC(=O)CSc2nnnn2-c2ccc(OC)cc2)n1`: the z-score worked out at 0.0329.

For the compound `CC(Nc1cc(N2CCCC2)ccc1[N+](=O)[O-])c1ccccc1` (stereo not drawn), the z-score is -0.624.

`CCOc1ccc(NC(=O)CSc2nnc(CCNC(=O)c3ccc(OC)cc3)n2CC)cc1` showed a z-score of -0.0739.

For `CNC(=O)c1ccc(-n2nc(C)cc2-c2ccccc2)cc1`, the z-score was -0.167.

`CCCCCOc1ccc(Br)cc1/C(C)=N/NC1=NCCN1`: the z-score amounted to 1.05.

Compound `COc1cccc(NC(=O)C2CCN(Cc3cnn(-c4ccccc4)c3-n3cccc3)CC2)c1` had a z-score of -0.463.

In the case of `Cn1nnc2cc(NC(=O)N3CCN(c4ccccn4)CC3)ccc21`, the z-score was 0.387.

Compound `O=C1/C(=C/c2ccccc2)Nc2ccccc21` returned a z-score of -0.773.

On to `NC(=O)c1ccc(C(F)(F)F)n(Cc2ccc(Cl)cc2)c1=O`, for which the z-score was -0.45.

Take `CCCCNS(=O)(=O)c1ccc(S(=O)(=O)NCc2ccncc2)cc1`: the z-score was found to be 2.5.

In turn, `COC(=O)c1ccc(C(=O)OC)c(NC(=O)COC(=O)C23CC4CC(CC(O)(C4)C2)C3)c1` registered a z-score of -1.04.

In turn, `COC(=O)CSc1cnc2ccccc2n1` displayed a z-score of 0.141.

For the compound `COc1ccc2c(c1)C(NC(=O)C(F)(F)F)CC2=O` (stereo not drawn), the z-score was 0.142.

For `COc1ccc(NC(=O)CCS(=O)(=O)c2ccccc2)c(OC)c1`, the z-score came out at 0.256.

On to `NC(=O)C1CCN(c2ccc(C(F)(F)F)cc2[N+](=O)[O-])CC1`, for which the z-score was 0.0305.

Consider `CCC(c1nnnn1C(C)(C)C)N(Cc1ccco1)Cc1cc2cccc(C)c2[nH]c1=O` (stereo not drawn), for which the z-score came out at 0.737.

On to `CCCn1c(=N)n(CC(=O)OCC)c2ccccc21`, for which the z-score is -0.118.

In the case of `COc1ccc(-n2c(=O)[nH]cc(C(=O)Nc3ccccc3)c2=O)cc1`, the z-score is 0.241.

`CC(=O)Nc1c(C(=O)N2CCOCC2)cnn1-c1ccc(C)c(C)c1` registered a z-score of -0.0497.

In the case of `O=C(c1cnn2c(C(F)(F)F)cc(-c3ccco3)nc12)N1CCCc2ccccc21`, the z-score was -0.976.

As for `COc1ccc(Nc2nc(N3CCCC3)nc(N3CCCC3)n2)c(OC)c1`, the z-score is 0.55.

For `Cc1cc(/C=C(/C#N)c2nc3ccccc3[nH]2)c(C)n1-c1cccc([N+](=O)[O-])c1`, the z-score came out at -0.533.

Consider `Cc1c(O)ccc(/C(Cc2ccc3ccccc3n2)=N\O)c1O`, for which the z-score was -0.308.

Turning to `N#C/C(=C(/O)C(Cl)c1ccccc1)c1nc2ccccc2s1` (stereo not drawn), the z-score stood at -0.476.

In the case of `COc1ccc(C)cc1C1=Nc2ccccc2C1(C)C`, the z-score is -0.42.

For `O=S(=O)(NCc1csc(-c2cccnc2)n1)c1ccc(Cl)s1`, the z-score is 0.124.

In turn, `COc1ccccc1-n1c(CNC(=O)COc2ccccc2)n[nH]c1=S` gave a z-score of 2.71.

The compound `COc1ccc(OCC(O)CN(C2CCCCC2)C2CCCCC2)cc1` (stereo not drawn) showed a z-score of 0.744.

On to `O=C(Nc1nnc(-c2ccc3c(c2)CCCC3)o1)C1COc2ccccc2O1` (stereo not drawn), for which the z-score was 7.22 (active).

`CC1CCC2(CC1)NC(=S)N(c1ccccc1)N2` (stereo not drawn) registered a z-score of 0.323.

As to `Cc1c(C(=O)O)cccc1-c1ccc(C=O)o1`, the z-score was 0.12.
